The whole screen tested about 360,000 compounds, of which about 25,000 (6.9%) were called active. Not shown: some 9% with an inconclusive outcome. Calls come from the whole dose curve; as a rule, active = well fitted inhibition curve with a large enough effect; inconclusive = small, poorly fitted or top-dose-only effect; inactive = flat fitted curve, though single readings scatter. The entries come from a sample that favours actives as a whole.
Potency is the fitted concentration of half-maximal effect.

For this assay, the target named is Luciferin 4-monooxygenase (Photinus pyralis) (UniProt P08659). Description: qHTS profiling assay for firefly luciferase inhibitor/activator using purifed enzyme and Km concentrations of substrates (counterscreen for miR-21 project).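 For activity change, negative = inhibition: plate controls were vehicle for no effect and reference inhibitor for full effect.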 Note: nearly all actives have a fitted effect of over 55% in size. The settings on record: purified FLuc, luminescence inhibition; series mostly up to 57.5 µM; activity change, negative = inhibition: at the top concentration. A digest of the protocol: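 Biochemical qHTS of compounds, final roughly 60 µM downward over six points, against 10 nM purified firefly luciferase using Km concentrations of substrates (10 uM D-luciferin, 10 uM ATP) in Tris acetate pH 7.5 buffer; luminescence output.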
Luciferin 4-monooxygenase (Photinus pyralis), sequence (P08659 whole entry, looked up): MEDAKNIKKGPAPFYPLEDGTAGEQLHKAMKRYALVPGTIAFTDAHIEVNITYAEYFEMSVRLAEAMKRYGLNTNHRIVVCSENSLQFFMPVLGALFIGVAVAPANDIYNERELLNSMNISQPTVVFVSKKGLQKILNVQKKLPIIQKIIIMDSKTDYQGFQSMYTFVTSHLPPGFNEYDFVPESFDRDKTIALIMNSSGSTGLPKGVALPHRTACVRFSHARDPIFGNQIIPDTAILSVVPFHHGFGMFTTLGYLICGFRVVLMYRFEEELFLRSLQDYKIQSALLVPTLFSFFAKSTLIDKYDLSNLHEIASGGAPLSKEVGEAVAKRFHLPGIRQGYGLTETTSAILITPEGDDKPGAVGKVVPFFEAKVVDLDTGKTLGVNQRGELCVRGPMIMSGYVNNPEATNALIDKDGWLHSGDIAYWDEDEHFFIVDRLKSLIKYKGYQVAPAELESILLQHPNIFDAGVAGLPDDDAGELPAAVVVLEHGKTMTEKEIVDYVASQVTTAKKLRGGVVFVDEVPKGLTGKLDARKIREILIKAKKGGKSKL
(In general: qHTS replaces the single test concentration by a dilution series.)
As for `CCOC(=O)c1ccc(NC(=S)N2CCCC2)cc1`, the “activity change, negative = inhibition” value was -8.94% (inactive).

As to `CCOc1ccc(/C(O)=C2\C(=O)C(=O)N(c3ccc(OC)cc3)C2c2ccccc2[N+](=O)[O-])cc1` (stereo unspecified), the Potency was 8.49 µM (active). Consider `CCOc1cccc(CC(=O)N2CCc3c([nH]c4ccccc34)C2c2ccc(OC)cc2)c1OCC` (stereo unspecified), for which the “activity change, negative = inhibition” value was -2.95% (inactive). The same measure, in the same setting: to `COc1ccccc1OCCNC(=O)CCNC(=O)c1ccccc1Cl` belongs 0.227% (inactive). For `O=C(O)c1cccc(S(=O)(=O)N2CC=C(c3ccccc3)CC2)c1`, the “activity change, negative = inhibition” value was -6.25% (inactive). Take `O=C(N/N=C/c1cccc(OCc2ccccc2)c1)c1ccc(Br)o1`: the Potency is 21.3 µM (active). Turning to `COc1ccc(-n2c(-c3ccc(OC)c(OC)c3)n[nH]c2=S)cc1`, the “activity change, negative = inhibition” value was 0.218% (inactive). The same measure, in the same setting: to `Cc1cc(C)c(OCC(=O)N/N=C/c2ccco2)c(C)c1` belongs 4.89% (inactive); to `COc1cccc(C2=CC(=O)C[C@H](c3ccc(F)cc3)C2)c1OC`, -9.98% (inactive); to `CC1CN(C(=S)Nc2ccc(Br)cc2Cl)CC(C)O1` (stereo unspecified), -1.05% (inactive). As to `Cc1ccc(-n2ncc3c(N4CCC(C(N)=O)CC4)ncnc32)cc1`, the Potency is 12 µM (active). As for `O=C(COC(=O)CNC(=O)C1CCCCC1)NCc1ccccc1`, the “activity change, negative = inhibition” value is 0.92% (inactive).

For the compound `O=C(NC(=O)N1CCOCC1)c1ccccc1`, the “activity change, negative = inhibition” value is -2.28% (inactive). Consider `COc1ccc(NS(=O)(=O)c2ccc(Oc3c(C#N)cccc3C#N)cc2)cc1`, for which the “activity change, negative = inhibition” value is -2.11% (inactive). On the same count and under the same terms, next, `Cc1cc(C)cc(NC(=O)Cc2csc(C)n2)c1`: -10.2% (inactive). Same read-out and setting: to `CC(C)[C@H](NC(=O)c1ccc(F)cc1)C(=O)OCC(=O)NC(=O)c1cccn1C` belongs 0.441% (inactive).

With `CC(=O)Oc1ccc2c(C)c(CC(C)O)c(=O)oc2c1` (stereo unspecified), the “activity change, negative = inhibition” value is -1.05% (inactive).

In the case of `Cn1c(=NC(=O)c2cnccn2)sc2ccccc21`, the Potency was 4.78 µM (active).

Turning to `O=C(NCC1CCCO1)c1cc2c(s1)CCCC2` (stereo unspecified), the Potency was 12 µM (active). As for `O=C(CCc1nc2sc3c(c2c(=O)[nH]1)CCCC3)NCC(=O)Nc1ccccc1Br`, the “activity change, negative = inhibition” value was -1.92% (inactive). `COc1cc(C(F)(F)F)nc2c(Br)c(C(C)(C)C)nn12`: the “activity change, negative = inhibition” value was -4.91% (inactive).

Consider `O=[N+]([O-])c1ccc(N/N=C2/CCCCC2c2ccccn2)c([N+](=O)[O-])c1` (stereo unspecified), for which the “activity change, negative = inhibition” value was -12.6% (inactive). `COc1cccc(NC(=O)c2csnn2)c1`: the “activity change, negative = inhibition” value was -19.5% (inactive). On to `COc1ccccc1C(=O)NC(CCSC)C(=O)N1CCN(C(C)=O)CC1` (stereo unspecified), for which the “activity change, negative = inhibition” value is -0.351% (inactive). Still for that read-out and setting: to `O=c1cc2nc(-c3ccccc3)nc(SCCOc3ccc(Cl)cc3)n2[nH]1` belongs -13% (inactive); to `CC(C)CNC(=S)Nc1ccc(F)cc1`, 4.61% (inactive). For the compound `COc1cccc(OCc2cc(C(=O)N3CCN(C(=O)c4ccco4)CC3)no2)c1`, the Potency is 12 µM (active). `CC(C)C(=O)Nc1cccc(C(=O)Nc2ccc3c(c2)OCO3)c1`: the Potency was 8.49 µM (active). Regarding `O=C1CC[C@H](O)CCN1[C@H](CSc1ccc(Br)cc1)Cc1ccccc1`, the “activity change, negative = inhibition” value is -2.89% (inactive).

As to `CCCCNC(=O)Cn1nc(C)c(S(=O)(=O)N2CCOCC2)c1C`, the “activity change, negative = inhibition” value is 6.35% (inactive).

`Cc1ccc(CN2CC(C(=O)N3CCN(S(=O)(=O)c4ccccc4)CC3)CC2=O)cc1` (stereo unspecified): the Potency result is “inactive”. Take `COc1ccc2nc(C)cc(Nc3cccc(C(=O)O)c3)c2c1`: the “activity change, negative = inhibition” value is 2.77% (inactive). On the same count and under the same terms, to `COc1ccccc1NC(=O)C1=C(C)Nc2nc(SCC(=O)c3ccc(C)cc3)nn2C1c1ccccc1C` (stereo unspecified) belongs 5.07% (inactive); to `COc1cccc(NC(=O)Cn2c(=O)cc(C)c3c(C)nn(-c4cccc(F)c4)c32)c1`, -13.9% (inactive). The same measure, in the same setting: to `Cc1ccc(C)c(N2CCN(S(=O)(=O)c3ccc4c(c3)C(C(C)C)C(=O)N4)CC2)c1` (stereo unspecified) belongs -12.1% (inactive); to `COc1ccc2c(C)c(CCC(=O)NC3CC3)c(=O)oc2c1C`, -18.3% (inactive); to `CC(=O)c1cccc(NC(=O)[C@@H](NC(N)=O)C(C)C)c1`, -1.72% (inactive). `COc1ccc(NC(=O)c2cc(-c3cc(OC)c(OC)c(OC)c3)nc3ccccc23)c(OC)c1`: the “activity change, negative = inhibition” value was -14.7% (inactive). With `Cc1c(NC(=O)Cc2ccccc2)cccc1-c1nc2cccnc2s1`, the “activity change, negative = inhibition” value is 1.87% (inactive). The same measure, in the same setting: next, `CCOc1ccccc1NC(=O)Cn1c2ncccc2c(=O)n1-c1ccc(C)c(C)c1`: -0.586% (inactive); `CCCOc1ccccc1-c1nc(SCCC(=O)O)n[nH]1`: -0.6% (inactive). Still for that read-out and setting: next, `CN(C)S(=O)(=O)c1cccc(NC(=O)COC(=O)c2cc(=O)[nH]c(=O)[nH]2)c1`: 1.02% (inactive). In the case of `COC(=O)c1c(-c2ccc(C)cc2)csc1N`, the “activity change, negative = inhibition” value was 0.678% (inactive). On the same count and under the same terms, next, `Cc1ccccc1OCc1ccc(-c2nc(C#N)c(N3CCCCC3)o2)o1`: 3.38% (inactive).

Turning to `Cc1cc(C)cc(NC(=O)NC2CCN(CC(=O)Nc3cccc(Cl)c3C)CC2)c1`, the “activity change, negative = inhibition” value is -0.135% (inactive).

As for `CCc1ccc(CN(C)Cc2nc(Cc3ccccc3)no2)nc1`, the “activity change, negative = inhibition” value was 3.54% (inactive). `CC(C)(C)C(=O)c1cnc(Nc2ccccc2)s1`: the Potency was 6.01 µM (active). Still for that read-out and setting: to `CCc1ccc(-c2nc(SCC(=O)NC3CCCC3)n[nH]2)cc1` belongs 19 µM (active). With `CC(NC(=S)Nc1ccc(OC(F)F)cc1)c1ccc(F)cc1` (stereo unspecified), the “activity change, negative = inhibition” value is 1.73% (inactive). On the same count and under the same terms, to `Cc1ccc(-n2c(=O)c3cccnc3n2CC(=O)Nc2ccccc2C(F)(F)F)cc1C` belongs 2.79% (inactive). The same measure, in the same setting: next, `CCc1cc2c(=O)c(-c3ccc(F)cc3)c(C(F)(F)F)oc2cc1OCC(=O)O`: -16.5% (inactive).

For the origin of these results see PubChem BioAssay AID588342 (National Center for Advancing Translational Sciences (NCATS), 2011).
